# HT1080NT lethal: kills 2HG-producing HT-1080-NT fibrosarcoma cells. HT-1080-NT fibrosarcoma viability, CellTiter-Glo ATP luminescence, 48 h. Potency, µM (doses to about 46.1 µM), without a hit: top-dose activity, negative = less viability, most hits filed as cytotoxic. hit rate 1.6% among 360,000;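 also: NT is the 2HG producing partner of a matched IDH1 knockdown line; 0% = DMSO-treated cells and -100% = media-only wells without cells; nearly all actives have a fitted effect of over 55% in size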
#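 Fibrosarcoma NT cells, 750 per well in 5% FBS RPMI, were exposed to compound for 48 hours. Viability: CellTiter-Glo luminescence.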
# HT1080 IDH1KD tx: toxicity to HT-1080 IDH1 knockdown cells (counter line); HT-1080 IDH1 knockdown viability, ATP luminescence, 48 h; Potency, µM (doses to about 46.1 µM), inactives show at the highest dose activity, negative = toxicity, most hits filed as cytotoxic; hit rate 2% among 360,000; AID 686971;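 also: 0% = DMSO wells and -100% = cell-free medium wells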
#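 IDH1KD HT-1080 cells, 750/well, RPMI + 5% FBS; compound pinned after 2 h settling; 48 h, 37 °C; CellTiter-Glo luminescence; % activity normalised to DMSO and no-cell wells; curves fitted, classed by r2 and efficacy.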
# KB-3-1 cytotox: KB-3-1 parental cell cytotoxicity; KB-3-1 viability, CellTiter-Glo ATP luminescence, 72 h; Potency, µM (titrated, usually from 46.1 µM), most hits filed as cytotoxic; hit rate 1.4% among 400,000; also: nearly all actives have a fitted effect of over 60% in size
#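 Multi-concentration cytotoxicity screen in KB-3-1 cells grown in DMEM lacking phenol red with 10% FBS. After 72 h at 37 °C with compound, ATP-dependent luminescence was recorded.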
# KB-V1 MDR tox: kills drug-selected multidrug resistant KB-V1 cells | AID 1347076 | hit rate 3.4% among 400,000 | Potency, µM (top dose mostly 46.1 µM), usual class: cytotoxic | KB-V1 MDR cells viability, CellTiter-Glo, 72 h; also: nearly all actives have a fitted effect of over 60% in size
#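 Potencies derive from concentration-effect curves fitted to normalized luminescence (CellTiter-Glo) of KB-V1 cells treated for 72 h at 37 degrees C in phenol-red-free DMEM containing 10% FBS.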
# * = called active by the depositor; i = inactive; ? = inconclusive; / = not tested or not shown; ! = repeats disagree. This is a sample that favours compounds with a hit; in the whole collection about 5.7% have one here. Calls follow the shape of the dose curve; as a rule, active = well fitted curve in the direction sought with a large enough effect; inconclusive = small, poorly fitted or top-dose-only effect, or another doubt; inactive = no such curve, though single readings can be large; an effect the other way counts as inactive or inconclusive. Unless noted, % is scaled to controls: 0 for no effect and ±100 for the full control effect; potency is read from the fitted curve at half-maximal effect.
SMILES,HT1080NT lethal,HT1080 IDH1KD tx,KB-3-1 cytotox,KB-V1 MDR tox
COc1cc(C)ccc1OCCSc1nnc(-c2ccc(C)cc2)o1,/,/,i,i
Cc1cc(C(=O)Nc2c(C)nn(Cc3ccc(F)cc3)c2C)no1,/,/,i,?
O=C(/C=C/c1ccc2c(c1)OCO2)NCCS(=O)(=O)N1CCN(c2ccc(F)cc2)CC1,-30%,?,?,?
Cn1c(-c2ccc(F)cc2)cnc1NCc1ccccc1,-22%,-26%,?,21µM*
COc1ccc(CNC(=O)C(=O)NCC(c2cccnc2)N2CCN(c3ccccc3)CC2)cc1 (configuration not stated),/,/,?,i
CC1=Nn2c(nnc2-c2ccc(F)cc2)SC1,4%,5%,i,i
CCCCCc1nc2sc3c(c2c(=O)n1NC(=O)c1ccc([N+](=O)[O-])cc1)CC(C)(C)OC3,5.8µM*,5.8µM*,i,?
CNS(=O)(=O)c1cc(-c2nn3c(C)nnc3c3ccccc23)ccc1C,/,/,i,i
C#CCOC(=O)Nc1cccn(Cc2c(Cl)cccc2Cl)c1=O,?,?,10µM*,?
CCOc1ccc(OCC(O)CNC2CCN(Cc3ccccc3)CC2)cc1 (configuration not stated),?,?,?,16µM*
NC(CCc1ccccc1)c1csc(Nc2ccc(C(=O)c3ccccc3)cc2)n1 (configuration not stated),?,?,?,i
CC(C)N1CCC(N2CCN(Cc3cc4c(cc3Cl)OCO4)CC2CCO)CC1 (configuration not stated),-5%,-6%,i,i
COC(=O)c1c(N)sc(C(=O)N2CCOCC2)c1C,1%,-1%,i,i
C/C(=N\NC(=O)c1c(Cl)c(C)nn1C)c1ccc(NC(=O)C2CCC2)cc1,1.6µM*,0.82µM*,1µM*,3.3µM*
COc1ccc(/C=C/C(=O)Nc2ccc(C)c(S(=O)(=O)N3CCOCC3)c2)cc1,?,21µM*,i,4.1µM*
CC(=O)Nc1cccc(-c2ccnc3c2CC(C)(C(=O)Nc2ccc(F)c(Cl)c2)O3)c1 (configuration not stated),?,?,?,21µM*
O=C1/C(=C/c2ccccc2)Oc2cc(OC(=O)N3CCOCC3)ccc21,11%,11%,i,21µM*
Cc1ccc2[nH]c3c(N4CCOCC4)ncnc3c2c1,-29%,?,i,i
COc1ccc(-c2cnc3n2CCCCC3)cc1,0%,-6%,i,i
Cc1ccc(OCc2nnc(SCC(=O)N3c4ccccc4Sc4ccc(Cl)cc43)o2)cc1,8%,-2%,i,8.2µM*
CCCN(C)C[C@@H]1OCCCC[C@@H](C)Oc2ccc(NC(=O)c3ccccc3)cc2C(=O)N([C@H](C)CO)C[C@@H]1C,?,?,4.6µM*,i
COc1ccc(/C=N\NC(=O)c2c(C)nc3ccc(Br)cn23)cc1,?,0.58µM*,?,?
Nc1nc(CCl)nc(Nc2ccccc2)n1,3.3µM*,?,?,?
N#C/C(=N\Nc1ccc([N+](=O)[O-])cc1)C(N)=S,?,13µM*,?,?
COc1ccc(-c2sc3ccc(OC)cc3c2C#CCCO)cc1,-18%,-29%,i,i
SMILES,HT1080NT lethal,HT1080 IDH1KD tx,KB-3-1 cytotox,KB-V1 MDR tox
CSc1nc2ccc(Cl)cc2[nH]1,3%,-3%,i,i
O=C(COC(=O)c1ccccc1)Nc1ncc([N+](=O)[O-])s1,1%,1%,i,i
CCCCN(CCCC)S(=O)(=O)c1ccc(C(=O)Nc2nnc(CSC)o2)cc1,-11%,?,?,?
COC(=O)c1cc(=O)n(Cc2ccc(F)cc2)c(=Nc2ccccc2)s1,-24%,-17%,i,?
Cc1cc(NC(=O)COCc2cc(-c3ccc(F)cc3)on2)ccc1Br,/,/,?,i
CC(C(=O)N1CCCCC1)N(C)CC(=O)Nc1cccc(F)c1 (configuration not stated),-3%,-2%,i,i
CCOCCCNC(=O)C1CCC(CNS(=O)(=O)c2cccc3nsnc23)CC1 (configuration not stated),-2%,-10%,i,21µM*
O=C1CC(c2nnc(Cc3ccc(F)cc3Cl)o2)CN1c1ccccc1 (configuration not stated),/,/,i,i
CCN(CC)c1cc(C)nc2nc(-c3ccc(C)cc3)nn12,/,/,i,i
COc1ccc(NC(=O)CSc2nc(-c3ccc(OC)cc3)cc(=O)[nH]2)cc1,/,/,i,i
O=C(Nc1ccc(F)c(S(=O)(=O)N2CCOCC2)c1)C1CCCCC1,8%,11%,i,18µM*
COc1cc(N(C)C)c(OC)cc1/C=C1\Cc2ccccc2C1=O,/,/,i,i
O=C(Cn1nnc(-c2ccc(CN3CCOCC3)cc2)n1)Nc1nc(-c2ccccc2)cs1,?,-15%,i,18µM*
CCNC(=O)/C(C#N)=C/c1c(N(Cc2ccccc2)Cc2ccccc2)nc2ccccn2c1=O,23µM*,?,?,2.9µM*
O=C(c1ccccc1)N1CCN(CC(O)COCC2CC=CCC2)CC1 (configuration not stated),0%,1%,i,9.2µM*
O=S(=O)(c1ccc(OC(F)(F)F)cc1)N1CCC(O)(c2cccc(C(F)(F)F)c2)CC1,-24%,0%,i,i
CSc1ccc(CN(C)C(=O)C(Cc2ccccc2)NC(=O)c2ccccc2)cc1 (configuration not stated),-2%,-2%,i,?
COC(=O)Cc1ccc(NC(=S)Nc2cccc(C)n2)cc1,-13%,-17%,?,21µM*
COc1ccccc1Cc1c(-c2ccc(C)cc2)nc2c(C)cc(Br)cn12,?,?,i,i
